# The entries come from a sample that favours the strongest signals as a whole.
# B1: Cohesin-hDCIR (Homo sapiens) (protein)
# chain: LDDLDAVRIKVDTVNAKPGDTVRIPVRFSGIPSKGIANCDFVYSYDPNVLEIIEIEPGDIIVDPNPDKSFDTAVYPDRKIIVFLFAEDSGTGAYAITKDGVFATIVAKVKEGAPNGLSVIKFVEVGGFANNDLVEQKTQFFDGGANVGDTTEPATPTTPVTTPTTTDDLDAASQKYSQLLEKKTTKELVHTTLECVKKNMPVEETAWSCCPKNWKSFSSNCYFISTESASWQDSEKDCARMEAHLLVINTQEEQDFIFQNLQEESAYFVGLSDPEGQRHWQWVDQTPYNESSTFWHPREPSDPNERCVVLNFRKSPKRWGWNDVNCLGPQRSVCEMMKIHLHHHHHH
# Experiments:
# Assay in all cases: glycan array binding signal (z-score within array); higher = stronger binding
# Details in all cases: glycan notation: IUPAC condensed, linker removed
# [1] = target: Fuc(a1-2)Gal(b1-4)GlcNAc(b1-6)GalNAc
# How it was run: (§1)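 Columns mapping to the same glycan were averaged after glycan names were converted to IUPAC-condensed notation. The data come from 3228 arrays in the Consortium for Functional Glycomics database, limited to those with an available protein sequence. Binding is reported as a within-array Z-score averaged across arrays of one protein sequence and across linkers.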
# [2] = target: Fuc(a1-2)[Gal(a1-3)]Gal(b1-4)GlcNAc(b1-3)GalNAc
# How it was run: as §1
# [3] = target: Fuc(a1-2)[GalNAc(a1-3)]Gal(b1-4)GlcNAc(b1-6)GalNAc
# How it was run: as §1
# [4] = target: Fuc(a1-2)[GalNAc(b1-3)]Gal
# How it was run: as §1
# [5] = target: Fuc(a1-3)[GalNAc(b1-4)]GlcNAc6S
# How it was run: as §1
# [6] = target: Gal(a1-3)Gal(b1-4)GlcNAc
# How it was run: as §1
# [7] = target: Gal(a1-3)Gal(b1-4)GlcNAc(b1-6)GalNAc
# How it was run: as §1
# [8] = target: Gal(b1-3)GlcNAc(b1-3)Gal(b1-4)[Fuc(a1-3)]GlcNAc(b1-6)[Gal(b1-3)GlcNAc(b1-3)]Gal(b1-4)Glc
# How it was run: as §1
# [9] = target: Gal(b1-4)GlcNAc(b1-3)Gal(b1-3)GalNAc
# How it was run: as §1
# [10] = target: Gal(b1-4)GlcNAc(b1-3)Gal(b1-4)GlcNAc(b1-3)Gal(b1-4)GlcNAc(b1-3)Gal(b1-4)GlcNAc(b1-2)Man(a1-3)[Gal(b1-4)GlcNAc(b1-3)Gal(b1-4)GlcNAc(b1-3)Gal(b1-4)GlcNAc(b1-3)Gal(b1-4)GlcNAc(b1-2)Man(a1-6)]Man(b1-4)GlcNAc(b1-4)[Fuc(a1-6)]GlcNAc
# How it was run: as §1
# [11] = target: Gal(b1-4)GlcNAc(b1-3)Gal(b1-4)GlcNAc(b1-3)Gal(b1-4)GlcNAc(b1-3)Gal(b1-4)GlcNAc(b1-3)Gal(b1-4)GlcNAc(b1-3)Gal(b1-4)GlcNAc(b1-2)Man(a1-3)[Gal(b1-4)GlcNAc(b1-3)Gal(b1-4)GlcNAc(b1-3)Gal(b1-4)GlcNAc(b1-3)Gal(b1-4)GlcNAc(b1-3)Gal(b1-4)GlcNAc(b1-3)Gal(b1-4)GlcNAc(b1-2)Man(a1-6)]Man(b1-4)GlcNAc(b1-4)GlcNAc
# How it was run: as §1
# [12] = target: Gal(b1-4)GlcNAc(b1-3)Gal(b1-4)[Fuc(a1-3)]GlcNAc(b1-3)Gal(b1-4)[Fuc(a1-3)]GlcNAc
# How it was run: as §1
# [13] = target: Gal(b1-4)GlcNAc(b1-3)[Gal(b1-4)GlcNAc(b1-6)]Gal(b1-4)GlcNAc
# How it was run: as §1
# [14] = target: Gal3S(b1-4)[Fuc(a1-3)]Glc6S
# How it was run: as §1
# [15] = target: Gal3S(b1-4)[Fuc(a1-3)]GlcNAc6S
# How it was run: as §1
# [16] = target: GalNAc(a1-3)Gal
# How it was run: as §1
# [17] = target: GalNAc(b1-3)Gal
# How it was run: as §1
# [18] = target: GalNAc(b1-3)Gal(a1-4)Gal(b1-4)GlcNAc(b1-3)Gal(b1-4)Glc
# How it was run: as §1
# [19] = target: GalNAc(b1-3)Gal(a1-6)Gal(b1-4)Glc
# How it was run: as §1
# [20] = target: GalNAc(b1-4)GlcNAc6S
# How it was run: as §1
# [21] = target: GalNAc4S6S(b1-4)GlcNAc
# How it was run: as §1
# [22] = target: Glc(a1-6)Glc(a1-6)Glc(a1-6)Glc
# How it was run: as §1
# [23] = target: GlcNAc(a1-4)Gal(b1-4)GlcNAc(b1-3)Gal(b1-4)Glc
# How it was run: as §1
# [24] = target: GlcNAc(b1-3)Gal(b1-4)GlcNAc(b1-3)Gal(b1-4)GlcNAc(b1-3)Gal(b1-4)GlcNAc(b1-3)Gal(b1-4)GlcNAc(b1-2)[GlcNAc(b1-3)Gal(b1-4)GlcNAc(b1-3)Gal(b1-4)GlcNAc(b1-3)Gal(b1-4)GlcNAc(b1-3)Gal(b1-4)GlcNAc(b1-6)]Man(a1-6)[GlcNAc(b1-3)Gal(b1-4)GlcNAc(b1-3)Gal(b1-4)GlcNAc(b1-3)Gal(b1-4)GlcNAc(b1-3)Gal(b1-4)GlcNAc(b1-2)Man(a1-3)]Man(b1-4)GlcNAc(b1-4)[Fuc(a1-6)]GlcNAc
# How it was run: as §1
# [25] = target: GlcNAc(b1-3)Gal(b1-4)GlcNAc(b1-6)[GlcNAc(b1-3)Gal(b1-3)]GalNAc
# How it was run: as §1
# [26] = target: GlcNAc(b1-3)GalNAc
# How it was run: as §1
# [27] = target: GlcNAc(b1-3)[GlcNAc(b1-6)]GalNAc
# How it was run: as §1
# [28] = target: GlcNAc(b1-6)GalNAc
# How it was run: as §1
# [29] = target: Kdn(a2-3)Gal(b1-4)[Fuc(a1-3)]GlcNAc
# How it was run: as §1
# [30] = target: Man(a1-6)Man
# How it was run: as §1
# [31] = target: Neu5Ac(a2-3)Gal(b1-3)GalNAc(b1-4)[Neu5Ac(a2-8)Neu5Ac(a2-3)]Gal(b1-4)Glc
# How it was run: as §1
# [32] = target: Neu5Ac(a2-3)Gal(b1-3)GalNAc6S
# How it was run: as §1
# [33] = target: Neu5Ac(a2-3)Gal(b1-3)GlcNAc(b1-2)Man
# How it was run: as §1
# [34] = target: Neu5Ac(a2-3)Gal(b1-3)GlcNAc(b1-2)Man(a1-3)[Neu5Ac(a2-3)Gal(b1-3)GlcNAc(b1-2)Man(a1-6)]Man(b1-4)GlcNAc(b1-4)GlcNAc
# How it was run: as §1
# [35] = target: Neu5Ac(a2-3)Gal(b1-4)GlcNAc(b1-2)Man(a1-3)[GlcNAc(b1-4)][Neu5Ac(a2-3)Gal(b1-4)GlcNAc(b1-2)Man(a1-6)]Man(b1-4)GlcNAc(b1-4)GlcNAc
# How it was run: as §1
# [36] = target: Neu5Ac(a2-3)Gal(b1-4)GlcNAc(b1-2)[Neu5Ac(a2-3)Gal(b1-4)GlcNAc(b1-4)]Man(a1-3)[GlcNAc(b1-4)][Neu5Ac(a2-3)Gal(b1-4)GlcNAc(b1-2)[Neu5Ac(a2-3)Gal(b1-4)GlcNAc(b1-6)]Man(a1-6)]Man(b1-4)GlcNAc(b1-4)GlcNAc
# How it was run: as §1
# [37] = target: Neu5Ac(a2-3)Gal(b1-4)GlcNAc(b1-3)[Neu5Ac(a2-3)Gal(b1-4)GlcNAc(b1-6)]GalNAc
# How it was run: as §1
# [38] = target: Neu5Ac(a2-3)Gal(b1-4)GlcNAc6S
# How it was run: as §1
# [39] = target: Neu5Ac(a2-3)Gal(b1-4)[Fuc(a1-3)]GlcNAc
# How it was run: as §1
# [40] = target: Neu5Ac(a2-3)Gal(b1-4)[Fuc(a1-3)]GlcNAc(b1-6)[Gal(b1-3)]GalNAc
# How it was run: as §1
# [41] = target: Neu5Ac(a2-3)Gal6S(b1-4)GlcNAc
# How it was run: as §1
# [42] = target: Neu5Ac(a2-8)Neu5Ac
# How it was run: as §1
# [43] = target: Neu5Gc(a2-3)Gal(b1-3)GlcNAc
# How it was run: as §1
binder,measurement,setting,value
B1,glycan array binding signal (z-score),[1],5.99
same,glycan array binding signal (z-score),[2],-0.635
same,glycan array binding signal (z-score),[3],5.33
same,glycan array binding signal (z-score),[4],3.31
same,glycan array binding signal (z-score),[5],0.081
same,glycan array binding signal (z-score),[6],-0.455
same,glycan array binding signal (z-score),[7],5.08
same,glycan array binding signal (z-score),[8],-0.655
same,glycan array binding signal (z-score),[9],-0.458
same,glycan array binding signal (z-score),[10],2.82
same,glycan array binding signal (z-score),[11],-0.417
same,glycan array binding signal (z-score),[12],-0.584
same,glycan array binding signal (z-score),[13],-0.335
same,glycan array binding signal (z-score),[14],-0.343
same,glycan array binding signal (z-score),[15],3.25
same,glycan array binding signal (z-score),[16],1.17
same,glycan array binding signal (z-score),[17],3.75
same,glycan array binding signal (z-score),[18],4.3
same,glycan array binding signal (z-score),[19],5.47
same,glycan array binding signal (z-score),[20],0.86
same,glycan array binding signal (z-score),[21],-0.659
same,glycan array binding signal (z-score),[22],-0.038
same,glycan array binding signal (z-score),[23],-0.696
same,glycan array binding signal (z-score),[24],-0.597
same,glycan array binding signal (z-score),[25],-0.546
same,glycan array binding signal (z-score),[26],-0.415
same,glycan array binding signal (z-score),[27],-0.401
same,glycan array binding signal (z-score),[28],4.02
same,glycan array binding signal (z-score),[29],-0.218
same,glycan array binding signal (z-score),[30],3.2
same,glycan array binding signal (z-score),[31],-0.554
same,glycan array binding signal (z-score),[32],1.41
same,glycan array binding signal (z-score),[33],-0.373
same,glycan array binding signal (z-score),[34],-0.312
same,glycan array binding signal (z-score),[35],-0.66
same,glycan array binding signal (z-score),[36],-0.508
same,glycan array binding signal (z-score),[37],0.114
same,glycan array binding signal (z-score),[38],-0.518
same,glycan array binding signal (z-score),[39],-0.342
same,glycan array binding signal (z-score),[40],-0.187
same,glycan array binding signal (z-score),[41],-0.608
same,glycan array binding signal (z-score),[42],-0.297
same,glycan array binding signal (z-score),[43],-0.174

# Source: the supplement of paper PMC8728848
